This is an account of results in publication PMC10726135, “HNF4α isoforms regulate the circadian balance between carbohydrate and lipid metabolism in the liver”.

In all, about 18,000 sequences were measured (“log2 normalized intensity”: median about 0.39, highest 2% from about 6.6 on). Many of the other results were omitted from the sample, so the highest values are more common in it than they were.

The target of this assay is T1, HNF4alpha2 (COS-7 nuclear extract) (Homo sapiens, UniProt P41235 1-474).
T1 sequence: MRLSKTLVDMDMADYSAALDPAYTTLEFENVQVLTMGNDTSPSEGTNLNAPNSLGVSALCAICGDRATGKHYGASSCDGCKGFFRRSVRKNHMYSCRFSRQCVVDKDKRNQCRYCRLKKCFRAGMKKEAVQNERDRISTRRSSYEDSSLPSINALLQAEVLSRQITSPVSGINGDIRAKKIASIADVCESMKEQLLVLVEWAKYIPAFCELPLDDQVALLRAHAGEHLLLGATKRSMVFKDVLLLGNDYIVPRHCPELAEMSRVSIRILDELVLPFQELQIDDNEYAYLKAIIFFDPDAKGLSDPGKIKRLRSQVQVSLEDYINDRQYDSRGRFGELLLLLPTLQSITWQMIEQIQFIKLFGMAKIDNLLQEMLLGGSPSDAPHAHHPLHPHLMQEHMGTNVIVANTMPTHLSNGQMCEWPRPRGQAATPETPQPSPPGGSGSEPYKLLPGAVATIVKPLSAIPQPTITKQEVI
Nature of the assay: protein-binding microarray; COS-7 nuclear extract on double-stranded Agilent 4x180k PBM; binding buffer, salt, pH and temperature not given in the material; high values mean tight binding. The note with it: chain copies: 2; label: 3' end of strand 1 on the slide; dsDNA, one strand shown. The gist of the method:
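The binding signal is Agilent software's gProcessedSignal after background correction and normalization. Arrays were a custom Agilent SurePrint G3 4x180k design of double-stranded ~60-nt oligonucleotides with ~44,000 test sequences in quadruplicate, probed with nuclear extracts of COS-7 cells transiently expressing a human HNF4α isoform. Scans were made at 2-µm resolution on an Agilent G2565CA scanner.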
Turning to “GACTTTGAACTTCATGTGTGGTGCAGATTCGCCTAGGGAGATTAGAGTATCGGTCGA”, the binding signal came out at 1.97 log2 normalized intensity.

On to “GTTAGATTAGTGTGCAGCTTTGTGTAAAACGCCTAGGGAGATTAGAGTATCGGTCGA”, for which the binding signal was 0.946 log2 normalized intensity.

Consider “CTGGGAAGATTAAGGAAGGAAGGTGCTTATGCCTAGGGAGATTAGAGTATCGGTCGA”, for which the binding signal is -0.85 log2 normalized intensity.

In the case of “TTCAATTTTTTTGTTGTTATCCATTTAAAAGCCTAGGGAGATTAGAGTATCGGTCGA”, the binding signal was 1.04 log2 normalized intensity.

Turning to “CACTCTGGTGCCCTCTGAGTGTTTGACCTTGCCTAGGGAGATTAGAGTATCGGTCGA”, the binding signal came out at 5.15 log2 normalized intensity.

“TGCCCTTGACTTTTTGTGGGGGCAGATGTTGCCTAGGGAGATTAGAGTATCGGTCGA”: the binding signal amounted to 1.86 log2 normalized intensity.

For the sequence “AGGATGGGCCATGACCTTTACCCCCATTTGGCCTAGGGAGATTAGAGTATCGGTCGA”, the binding signal is 7.65 log2 normalized intensity.

Regarding “CAGGGTCAATGTCCCCTTAGGAATAGTATCGCCTAGGGAGATTAGAGTATCGGTCGA”, the binding signal is 2.14 log2 normalized intensity.

On to “TTAGAGAAAGGGTCAAAGGTTAAGCCATTGGCCTAGGGAGATTAGAGTATCGGTCGA”, for which the binding signal worked out at 5.92 log2 normalized intensity.

“CTCTGCAAACATTTATTTTGTGTGCTAGATGCCTAGGGAGATTAGAGTATCGGTCGA”: the binding signal was found to be 1.54 log2 normalized intensity.

Regarding “GAGACAGCTCCACAGCTGGACTTTGGCTGCGCCTAGGGAGATTAGAGTATCGGTCGA”, the binding signal was determined as 5.41 log2 normalized intensity.

“TTTCTTAATTGCCCTTTGCCCTTTGCCCAAGCCTAGGGAGATTAGAGTATCGGTCGA”: the binding signal was found to be 8.01 log2 normalized intensity.

With “GGGCAGCAAACCTACCTGAACTTTGCCCCAGCCTAGGGAGATTAGAGTATCGGTCGA”, the binding signal is 7.99 log2 normalized intensity.

Turning to “ATTGGCCCTTTGACCTTTAATCAAGGGCTGGCCTAGGGAGATTAGAGTATCGGTCGA”, the binding signal is 5.08 log2 normalized intensity.

Turning to “CTTACTTGGCATCATCAAACAAGATTTATCGCCTAGGGAGATTAGAGTATCGGTCGA”, the binding signal is -0.732 log2 normalized intensity.

As to “TCAAAGGGCTTAATCTTTCCTGCCTGCCGGGCCTAGGGAGATTAGAGTATCGGTCGA”, the binding signal was found to be -0.693 log2 normalized intensity.

As for “CATTAAGCTTAGCGTTATCAAACCAAATATGCCTAGGGAGATTAGAGTATCGGTCGA”, the binding signal came out at -0.0208 log2 normalized intensity.

As to “TGCACTTTGACCGCTCATTTGATCCTCACAGCCTAGGGAGATTAGAGTATCGGTCGA”, the binding signal turned out to be 3.87 log2 normalized intensity.

Regarding “TAACAGGATTTTTGCTGAAGACAGGCCAGGGCCTAGGGAGATTAGAGTATCGGTCGA”, the binding signal was determined as -0.417 log2 normalized intensity.

For “TGAACTTTGAACACCTCTTCTTTCTTCTCTGCCTAGGGAGATTAGAGTATCGGTCGA”, the binding signal came out at 3.92 log2 normalized intensity.

As for “TTTATCCTTTTTTGAAGGTTAAAGTCCATTGCCTAGGGAGATTAGAGTATCGGTCGA”, the binding signal came to 7 log2 normalized intensity.

For the sequence “TGGTTTTATGGTGTCTTATCTTCCTCTGGCGCCTAGGGAGATTAGAGTATCGGTCGA”, the binding signal amounted to 1.96 log2 normalized intensity.

As for “AGTGCTGCATGCAAAAAGGCTGACCTTTGAGCCTAGGGAGATTAGAGTATCGGTCGA”, the binding signal was 7.82 log2 normalized intensity.

As for “ATATCCCTGAGAGGCCAGTTTGACCTTTGCGCCTAGGGAGATTAGAGTATCGGTCGA”, the binding signal came to 8.38 log2 normalized intensity.

Consider “TTCCCCTCCCTTCCACCTTTGCCCTCCAAAGCCTAGGGAGATTAGAGTATCGGTCGA”, for which the binding signal stood at 5.76 log2 normalized intensity.

Turning to “CTATTTCTGACCTTTGCACCAGAGATAATAGCCTAGGGAGATTAGAGTATCGGTCGA”, the binding signal worked out at 5.8 log2 normalized intensity.

As for “GCAGTTTAGAGAAAGGGTCAAAGGTTAAGCGCCTAGGGAGATTAGAGTATCGGTCGA”, the binding signal was 8.4 log2 normalized intensity.

For “AGAGCAGGAATTCTGATCTTTGACCTCTCCGCCTAGGGAGATTAGAGTATCGGTCGA”, the binding signal stood at 7.34 log2 normalized intensity.

Take “AATTCATCTCTAAGCTACTGAAAATGACCTGCCTAGGGAGATTAGAGTATCGGTCGA”: the binding signal amounted to 3.39 log2 normalized intensity.

“AGACCTTTGACATCACCTAACTTGTGGCTGGCCTAGGGAGATTAGAGTATCGGTCGA”: the binding signal worked out at 0.674 log2 normalized intensity.

Take “TGCAAGTTACCTTGGGGTCAAAGTACATCCGCCTAGGGAGATTAGAGTATCGGTCGA”: the binding signal turned out to be 8.65 log2 normalized intensity.

On to “TAACGGTGAGGGAGGAGACTTTGACCTCTGGCCTAGGGAGATTAGAGTATCGGTCGA”, for which the binding signal was 6.61 log2 normalized intensity.

For “TGACCTTTGCATTCTTACCCAAGCCCCAAAGCCTAGGGAGATTAGAGTATCGGTCGA”, the binding signal was found to be 3.73 log2 normalized intensity.

“CCCCTAAAGGAGGCAAGGTCCAAACTTCTCGCCTAGGGAGATTAGAGTATCGGTCGA”: the binding signal was 1.7 log2 normalized intensity.

On to “CAGGCTGTTTTCCTATAGATTTGTTAAATCGCCTAGGGAGATTAGAGTATCGGTCGA”, for which the binding signal turned out to be 1.13 log2 normalized intensity.

“TGAGTCTGGTGTTTCCCTGTTTGCTTCTGCGCCTAGGGAGATTAGAGTATCGGTCGA”: the binding signal stood at 0.819 log2 normalized intensity.

On to “CACCTTTTTTGGCCTTTACCCCTTGAGTTTGCCTAGGGAGATTAGAGTATCGGTCGA”, for which the binding signal is 3.93 log2 normalized intensity.

For “TTATGCAGACCTTTGCCCTTTGTTTACATAGCCTAGGGAGATTAGAGTATCGGTCGA”, the binding signal is 5.27 log2 normalized intensity.

Turning to “AGAAAACACAGAGATCTGATCAAAGGTCATGCCTAGGGAGATTAGAGTATCGGTCGA”, the binding signal is 5.9 log2 normalized intensity.

For the sequence “AAGTGACCCTGGTCTTTGCCCTTTCCTAGAGCCTAGGGAGATTAGAGTATCGGTCGA”, the binding signal was 3.39 log2 normalized intensity.

For “TCACAGTGTGGGGCAAATCTGAGGTCAAAGGCCTAGGGAGATTAGAGTATCGGTCGA”, the binding signal is 2.22 log2 normalized intensity.

For “CAGAGCTGTCGTCCCAGGGCAAAGGTCACCGCCTAGGGAGATTAGAGTATCGGTCGA”, the binding signal worked out at 7.59 log2 normalized intensity.

Turning to “CGTCCGTCACCCCTTTCTTTGATTAGGAAAGCCTAGGGAGATTAGAGTATCGGTCGA”, the binding signal is 1.54 log2 normalized intensity.

Regarding “ACTTTGGAACTCAGTTAATGTACAGAGTATGCCTAGGGAGATTAGAGTATCGGTCGA”, the binding signal came to 0.375 log2 normalized intensity.

For the sequence “CTTGTCCAACTCCCCTCCCAAGGCAGCAATGCCTAGGGAGATTAGAGTATCGGTCGA”, the binding signal is 4 log2 normalized intensity.

For the sequence “GGCCTTGGGCCACCTGAGACAGTTTATGCCGCCTAGGGAGATTAGAGTATCGGTCGA”, the binding signal stood at -0.994 log2 normalized intensity.
